Outcome and AC50 data for 8 molecules are collected here from PubChem BioAssay (EPA / NIEHS).

Records with an inconclusive call do not appear. Activity calls are given as the source filed them. The calls were made as follows, unless noted: active = hit-call score of the fitted dose curve at least 0.9, where 1 is the maximum; inactive = score below 0.9.

Experiment [1] addresses Paired box protein Pax-6 (Homo sapiens) (UniProt P26367). The experiment can be described thus: ATG_Pax6_CIS: Attagene CIS-FACTORIAL HepG2 Assay for human Paired Box 6 (PAX6) (AID 2282956). The conditions noted are these: HepG2 CIS-FACTORIAL PAX6 reporter transcription, RNA readout; actives raise or lower the signal. In short, it runs like this:
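Fluorescent RT-PCR products separated by capillary electrophoresis report PAX6-linked promoter mRNA in HepG2 cells 24 h post-dose. Curves fitted bidirectionally, DMSO as negative control.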

The nature of experiment [2]: ATG_PPRE_CIS: Attagene CIS-FACTORIAL HepG2 Assay for human Peroxisome Proliferator-activated Response Element (PPRE) (AID 2282958). The conditions noted are these: HepG2 PPRE cis-element reporter, Attagene transcription factor profiling; actives raise or lower the signal. Summed up:
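HepG2 cells transiently transfected with multiplexed cis-element reporter units measure endogenous transcription factor activity. After 24 h compound exposure, reporter mRNA is quantified by RT-PCR, 6-FAM labeling, HpaI digestion and capillary electrophoresis; bidirectional fits are made against DMSO baseline.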

A short description of experiment [3]: ATG_RORE_CIS: Attagene CIS-FACTORIAL HepG2 Assay for human RAR-related Orphan Receptor Element (RORE) (AID 2282959). The following applies: HepG2 Attagene cis-factorial RORE reporter, mRNA; actives raise or lower the signal. In short, it runs like this:
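HepG2 cells transiently transfected with multiple cis-element reporter transcription units, exposed to chemical for 24 h. Reporter mRNA quantified by RT-PCR, 6-FAM primer-extension labeling, HpaI digestion and capillary electrophoresis; bidirectional fit versus DMSO baseline.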

A short description of experiment [4]: ATG_Sox_CIS: Attagene CIS-FACTORIAL HepG2 Assay for human SRY-box transcription factor (SOX) (AID 2282960). The conditions noted are these: HepG2 Attagene cis-factorial SOX reporter, mRNA; actives raise or lower the signal. In short, it runs like this: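 HepG2 cells transiently transfected with cis-element-driven multiple reporter transcription units, dosed 24 h; reporter mRNA measured by RT-PCR, FAM labelling, HpaI digestion and capillary electrophoresis. Bidirectional fit versus DMSO baseline.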

Experiment [5] concerns the target Transcription factor Sp1 (Homo sapiens) (UniProt P08047). The experiment can be described thus: ATG_Sp1_CIS: Attagene CIS-FACTORIAL HepG2 Assay for human Specificity Protein 1 (Sp1) (AID 2282961). The following applies: HepG2 Sp1 cis-reporter transcription, actives raise or lower the signal. In short, it runs like this: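 HepG2 cells transiently transfected with multiple reporter transcription units driven by cis-regulatory elements; Sp1-responsive reporter mRNA measured 24 h after dosing by RT-PCR and capillary electrophoresis fluorescence, fitted bidirectionally against DMSO baseline.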

Experiment [6] is described as follows: ATG_SREBP_CIS: Attagene CIS-FACTORIAL HepG2 Assay for human Sterol Regulatory Element Binding (SREBP) (AID 2282962). The following applies: HepG2 Attagene cis-factorial SREBP reporter, mRNA; actives raise or lower the signal. In short, it runs like this:
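Endogenous factor activity is measured in HepG2 through multiplexed reporter units under cis-element control. Following a 24 h incubation, reporter transcripts are reverse-transcribed, PCR-amplified and sized by capillary electrophoresis; activity is fitted in both directions relative to DMSO.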

The target of experiment [7] is Signal transducer and activator of transcription 3 (Homo sapiens) (UniProt P40763). Nature of the experiment: ATG_STAT3_CIS: Attagene CIS-FACTORIAL HepG2 Assay for human Signal Transducer and Activator of Transcription 3 (STAT3) (AID 2282963). The conditions noted are these: HepG2, Attagene cis-factorial STAT3 reporter transcription; actives raise or lower the signal. Summed up:
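Fluorescence intensity of 6-FAM-labelled reporter fragments, separated by capillary electrophoresis after RT-PCR, gave the signal. Cells were HepG2 transfected with cis-element reporter units and treated 24 h; fitting was bidirectional relative to DMSO.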

The nature of experiment [8]: ATG_TA_CIS: Attagene CIS-FACTORIAL HepG2 Assay for human TA Basal Promoter (AID 2282964). The following applies: HepG2 Attagene CIS-factorial TA basal promoter reporter; actives raise or lower the signal. In short, it runs like this:
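Read-out: fluorescent reporter-transcript fragments resolved by capillary electrophoresis after RT-PCR and HpaI digestion. Source: HepG2 cells carrying transiently transfected multi-reporter cis constructs, treated 24 h. Endpoint fitted bidirectionally relative to DMSO.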

Experiment [9] can be described thus: ATG_TCF_b_cat_CIS: Attagene CIS-FACTORIAL HepG2 Assay for human T-Cell-Factor with beta-catenin (TCF/b-cat) (AID 2282965). The conditions noted are these: HepG2 TCF/beta-catenin cis-reporter transcription, actives raise or lower the signal. In short, it runs like this: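 HepG2 cells transiently transfected with cis-promoter-driven multiplexed reporter units; reporter mRNA measured 24 h after dosing by RT-PCR, FAM labelling, HpaI digestion and capillary electrophoresis. Bidirectional fitting relative to DMSO baseline.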

Experiment [10] in a line: ATG_TAL_CIS: Attagene CIS-FACTORIAL HepG2 Assay for human TAL Basal Promoter (AID 2282966).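 Also: background control endpoint measuring basal TAL promoter reporter mRNA not a specific factor.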 The following applies: HepG2 Attagene cis-factorial TAL promoter reporter; actives raise or lower the signal. In short, it runs like this:
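Basal-promoter background-control endpoint from a multiplexed HepG2 reporter panel. Cells were exposed 24 h, then reporter mRNA was read by RT-PCR/CE fluorescence and fitted in both directions relative to DMSO.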

Experiment [11] is described as follows: ATG_TGFb_CIS: Attagene CIS-FACTORIAL HepG2 Assay for human Transforming Growth Factor (TGF) (AID 2282967). The following applies: HepG2 Attagene CIS TGFb reporter, mRNA transcription; actives raise or lower the signal. In short, it runs like this:
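Transient MRTU transfection of HepG2 (FuGene 6). Dose 24 h. TriZol RNA, oligo(dT) RT, PCR, 6-FAM primer extension, HpaI cut, CE. Bidirectional fit, DMSO = baseline.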

Experiment [12] can be described thus: ATG_VDRE_CIS: Attagene CIS-FACTORIAL HepG2 Assay for human Vitamin D Receptor Element (VDRE) (AID 2282968). The following applies: HepG2 VDRE cis-reporter transcription, actives raise or lower the signal. In short, it runs like this:
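Compounds were applied for 24 h to HepG2 cells transfected with promoter-regulated reporter units. Total RNA was reverse-transcribed, and reporter amplicons were fluorescently labelled and sized by capillary electrophoresis.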

In experiment [13] the target is Nuclear receptor subfamily 1 group I member 3 (Homo sapiens) (UniProt Q14994). The experiment can be described thus: ATG_CAR_TRANS: Attagene TRANS-FACTORIAL HepG2 Assay for human Constitutive Androstane Receptor (CAR) (AID 2282969; active = hit-call score of the fitted dose curve at least 0.9, where 1 is the maximum;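 also: activators raise reporter mRNA above DMSO so AC50 marks induction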). The following applies: HepG2 Attagene TRANS-FACTORIAL CAR reporter. Summed up: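 Transiently transfected HepG2, multiplex TRANS reporters (CAR-Gal4 chimera driving GAL4-UAS reporter). 24 h dosing. Readout: reporter transcript by RT-PCR + capillary electrophoresis, fluorescence intensity; positive direction vs DMSO.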
Chain of Nuclear receptor subfamily 1 group I member 3 (Homo sapiens) (Q14994 whole entry, looked up, the tested form may be a part): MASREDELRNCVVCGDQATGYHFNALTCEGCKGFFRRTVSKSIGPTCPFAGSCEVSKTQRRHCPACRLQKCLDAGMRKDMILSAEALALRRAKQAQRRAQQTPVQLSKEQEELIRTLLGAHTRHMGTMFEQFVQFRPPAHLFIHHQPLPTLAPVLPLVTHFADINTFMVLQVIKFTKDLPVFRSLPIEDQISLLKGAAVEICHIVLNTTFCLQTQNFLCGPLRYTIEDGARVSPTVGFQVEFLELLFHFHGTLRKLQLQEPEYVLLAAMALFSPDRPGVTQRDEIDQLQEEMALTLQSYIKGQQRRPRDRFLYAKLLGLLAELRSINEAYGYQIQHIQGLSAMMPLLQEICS

For experiment [14], the target named is Estrogen receptor (Homo sapiens) (UniProt P03372). Nature of the experiment: ATG_ERa_TRANS: Attagene TRANS-FACTORIAL HepG2 Assay for human Estrogen Receptor alpha (ERa) (AID 2282970; active = hit-call score of the fitted dose curve at least 0.9, where 1 is the maximum). The conditions noted are these: HepG2 Attagene TRANS ERa GAL4 reporter, mRNA. In short, it runs like this: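 Gal4-fusion ERa transactivation, measured as reporter transcript level in transiently transfected HepG2 cells. Exposure 24 h; RT-PCR plus capillary electrophoresis with fluorescence detection.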
Chain of Estrogen receptor (Homo sapiens) (P03372 whole entry, looked up, the tested form may be a part): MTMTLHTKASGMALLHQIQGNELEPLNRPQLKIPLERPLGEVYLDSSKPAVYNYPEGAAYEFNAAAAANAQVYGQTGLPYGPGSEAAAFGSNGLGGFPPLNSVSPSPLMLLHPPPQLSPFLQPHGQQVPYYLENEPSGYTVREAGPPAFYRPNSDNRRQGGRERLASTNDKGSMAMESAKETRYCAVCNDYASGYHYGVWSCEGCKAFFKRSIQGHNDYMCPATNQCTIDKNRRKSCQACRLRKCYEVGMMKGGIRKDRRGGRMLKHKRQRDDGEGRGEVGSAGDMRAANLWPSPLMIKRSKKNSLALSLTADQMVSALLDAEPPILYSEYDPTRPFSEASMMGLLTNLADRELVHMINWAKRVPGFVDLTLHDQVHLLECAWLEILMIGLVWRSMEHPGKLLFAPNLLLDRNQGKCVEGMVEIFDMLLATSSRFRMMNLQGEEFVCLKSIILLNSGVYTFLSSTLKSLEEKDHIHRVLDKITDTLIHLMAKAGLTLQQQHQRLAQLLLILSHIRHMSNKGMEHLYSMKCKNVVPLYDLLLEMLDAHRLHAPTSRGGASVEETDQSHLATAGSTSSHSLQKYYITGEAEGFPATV

Experiment [15] concerns the target X-box-binding protein 1 (Homo sapiens) (UniProt P17861). Nature of the experiment: ATG_Xbp1_CIS: Attagene CIS-FACTORIAL HepG2 Assay for human X-box Binding Protein 1 (XBP1) (AID 2282972). The following applies: HepG2 XBP1 cis-element reporter, Attagene multiplex; actives raise or lower the signal. In short, it runs like this:
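Multiplexed cis-reporter readout in transfected HepG2 liver cells. Exposure lasted 24 hours. Activity in either direction was fitted against DMSO as negative control and baseline.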

Experiment [16] can be described thus: ATG_GAL4_TRANS: Attagene TRANS-FACTORIAL HepG2 Assay for GAL4 (Internal Marker) (AID 2282976; active = hit-call score of the fitted dose curve at least 0.9, where 1 is the maximum). The conditions noted are these: HepG2 Attagene TRANS GAL4 internal marker reporter. In short, it runs like this: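 Background-control readout: GAL4-UAS reporter transcript in transiently transfected HepG2 cells after 24 h compound exposure. Measured by RT-PCR, 6-FAM primer extension, HpaI digest and capillary electrophoresis; gain-of-signal fit versus DMSO.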

The target in experiment [17] is Estrogen-related receptor gamma (Homo sapiens) (UniProt P62508). The experiment can be described thus: ATG_ERRg_TRANS: Attagene TRANS-FACTORIAL HepG2 Assay for human Estrogen-Related Receptor gamma (ERRg) (AID 2282977; active = hit-call score of the fitted dose curve at least 0.9, where 1 is the maximum;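 also: hits increase reporter signal over DMSO so potencies reflect activators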). The following applies: HepG2 Attagene TRANS reporter, ERRg transactivation. Summed up:
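Induction of reporter transcripts through a chimeric NR-Gal4 protein is quantified in transfected human HepG2 liver cells after 24 h chemical exposure, using RT-PCR with capillary electrophoresis detection and DMSO as baseline.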

Experiment [18] is described as follows: ATG_PXRE_CIS: Attagene CIS-FACTORIAL HepG2 Assay for human Pregnane X Receptor Element (PXRE) (AID 2282957). The conditions noted are these: HepG2 Attagene CIS-FACTORIAL PXRE reporter, mRNA; actives raise or lower the signal. Summed up: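 After a 24 h chemical incubation, total RNA from transfected HepG2 cells was reverse-transcribed and reporter cDNA amplified, FAM-labeled, HpaI-digested and sized by capillary electrophoresis. DMSO served as baseline for bidirectional curve fitting.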

The target of experiment [19] is Steroid hormone receptor ERR1 (Homo sapiens) (UniProt P11474). Nature of the experiment: ATG_ERRa_TRANS: Attagene TRANS-FACTORIAL HepG2 Assay for human Estrogen-Related Receptor alpha (ERRa) (AID 2282971; active = hit-call score of the fitted dose curve at least 0.9, where 1 is the maximum). The conditions noted are these: HepG2 Attagene TRANS reporter, ERRa transactivation. In short, it runs like this: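 HepG2 cells transiently transfected with GAL4-UAS reporter units and chimeric NR-Gal4 constructs; after 24 hour compound incubation, reporter mRNA quantified by RT-PCR, fluorescent labelling and capillary electrophoresis, gain of signal versus DMSO.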
Chain of Steroid hormone receptor ERR1 (Homo sapiens) (P11474 whole entry, looked up, the tested form may be a part): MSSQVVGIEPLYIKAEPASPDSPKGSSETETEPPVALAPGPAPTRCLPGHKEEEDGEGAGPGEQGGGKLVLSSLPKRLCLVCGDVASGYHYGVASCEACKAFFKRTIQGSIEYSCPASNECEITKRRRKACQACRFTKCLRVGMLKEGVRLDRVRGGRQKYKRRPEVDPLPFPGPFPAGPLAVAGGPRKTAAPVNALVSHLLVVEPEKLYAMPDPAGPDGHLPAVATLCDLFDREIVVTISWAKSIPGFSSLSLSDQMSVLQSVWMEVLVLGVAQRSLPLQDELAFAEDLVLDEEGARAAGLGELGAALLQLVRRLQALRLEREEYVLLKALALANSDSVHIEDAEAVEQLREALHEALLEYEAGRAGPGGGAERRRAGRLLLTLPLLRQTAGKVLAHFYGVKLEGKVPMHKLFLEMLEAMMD

Experiment [20] in a line: ATG_M_19_TRANS: Attagene TRANS-FACTORIAL HepG2 Assay for M19 Transcription Factor (Internal Marker) (AID 2282974; active = hit-call score of the fitted dose curve at least 0.9, where 1 is the maximum). The following applies: HepG2 Attagene TRANS-FACTORIAL M19 internal marker reporter. Summed up:
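HepG2 cells transiently transfected with multiple GAL4-UAS reporter transcription units were exposed to chemicals for 24 h. Reporter mRNA was read by RT-PCR, 6-FAM primer extension, HpaI digestion and capillary electrophoresis; gain of signal fitted relative to DMSO.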

Chain of Signal transducer and activator of transcription 3 (Homo sapiens) (P40763 whole entry, looked up, the tested form may be a part): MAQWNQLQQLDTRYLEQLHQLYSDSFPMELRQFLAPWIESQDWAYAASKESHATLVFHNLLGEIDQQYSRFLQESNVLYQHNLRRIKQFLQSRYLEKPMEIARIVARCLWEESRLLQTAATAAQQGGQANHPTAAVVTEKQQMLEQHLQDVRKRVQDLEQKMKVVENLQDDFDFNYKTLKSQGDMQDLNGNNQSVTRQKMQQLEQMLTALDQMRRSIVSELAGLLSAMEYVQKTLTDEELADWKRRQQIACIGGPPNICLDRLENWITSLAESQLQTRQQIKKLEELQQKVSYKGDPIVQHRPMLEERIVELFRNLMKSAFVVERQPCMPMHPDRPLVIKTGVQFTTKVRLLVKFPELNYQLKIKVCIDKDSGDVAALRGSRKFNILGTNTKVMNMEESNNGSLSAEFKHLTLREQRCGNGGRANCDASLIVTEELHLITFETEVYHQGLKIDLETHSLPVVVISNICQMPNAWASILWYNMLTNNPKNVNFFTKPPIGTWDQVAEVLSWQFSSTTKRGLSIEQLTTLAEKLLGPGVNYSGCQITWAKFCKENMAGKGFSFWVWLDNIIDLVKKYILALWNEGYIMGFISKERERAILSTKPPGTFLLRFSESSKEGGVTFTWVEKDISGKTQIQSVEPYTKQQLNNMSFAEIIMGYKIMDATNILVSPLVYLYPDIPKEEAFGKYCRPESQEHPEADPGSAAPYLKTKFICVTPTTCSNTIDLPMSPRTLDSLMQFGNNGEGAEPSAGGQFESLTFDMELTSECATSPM
Chain of X-box-binding protein 1 (Homo sapiens) (P17861 whole entry, looked up): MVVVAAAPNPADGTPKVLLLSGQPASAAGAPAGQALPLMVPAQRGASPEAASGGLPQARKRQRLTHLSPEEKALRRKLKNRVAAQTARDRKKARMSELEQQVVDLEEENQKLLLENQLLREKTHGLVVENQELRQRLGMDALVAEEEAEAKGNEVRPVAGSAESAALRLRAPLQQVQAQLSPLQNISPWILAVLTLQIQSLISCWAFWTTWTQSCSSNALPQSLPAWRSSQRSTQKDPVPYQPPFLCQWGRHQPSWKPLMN
Chain of Transcription factor Sp1 (Homo sapiens) (P08047 whole entry, looked up): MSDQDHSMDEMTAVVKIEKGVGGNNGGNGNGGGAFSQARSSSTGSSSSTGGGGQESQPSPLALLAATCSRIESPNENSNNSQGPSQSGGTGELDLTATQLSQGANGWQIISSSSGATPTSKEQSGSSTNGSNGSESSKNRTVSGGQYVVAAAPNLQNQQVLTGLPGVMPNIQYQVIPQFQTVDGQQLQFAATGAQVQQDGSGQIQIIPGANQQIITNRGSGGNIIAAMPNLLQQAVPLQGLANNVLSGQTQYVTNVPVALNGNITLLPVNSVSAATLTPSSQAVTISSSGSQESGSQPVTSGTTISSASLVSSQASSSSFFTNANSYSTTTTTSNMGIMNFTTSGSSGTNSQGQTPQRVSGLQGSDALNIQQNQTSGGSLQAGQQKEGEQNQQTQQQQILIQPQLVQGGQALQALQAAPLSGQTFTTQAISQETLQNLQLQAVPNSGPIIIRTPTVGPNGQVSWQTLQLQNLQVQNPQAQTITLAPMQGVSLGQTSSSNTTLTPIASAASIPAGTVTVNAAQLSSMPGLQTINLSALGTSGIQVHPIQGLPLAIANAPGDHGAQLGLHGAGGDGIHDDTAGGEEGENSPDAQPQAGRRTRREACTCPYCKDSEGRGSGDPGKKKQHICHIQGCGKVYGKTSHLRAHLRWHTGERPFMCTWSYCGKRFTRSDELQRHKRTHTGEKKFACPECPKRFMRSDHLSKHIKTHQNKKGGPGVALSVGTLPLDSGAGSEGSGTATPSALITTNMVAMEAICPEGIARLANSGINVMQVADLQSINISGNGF
Chain of Paired box protein Pax-6 (Homo sapiens) (P26367 whole entry, looked up): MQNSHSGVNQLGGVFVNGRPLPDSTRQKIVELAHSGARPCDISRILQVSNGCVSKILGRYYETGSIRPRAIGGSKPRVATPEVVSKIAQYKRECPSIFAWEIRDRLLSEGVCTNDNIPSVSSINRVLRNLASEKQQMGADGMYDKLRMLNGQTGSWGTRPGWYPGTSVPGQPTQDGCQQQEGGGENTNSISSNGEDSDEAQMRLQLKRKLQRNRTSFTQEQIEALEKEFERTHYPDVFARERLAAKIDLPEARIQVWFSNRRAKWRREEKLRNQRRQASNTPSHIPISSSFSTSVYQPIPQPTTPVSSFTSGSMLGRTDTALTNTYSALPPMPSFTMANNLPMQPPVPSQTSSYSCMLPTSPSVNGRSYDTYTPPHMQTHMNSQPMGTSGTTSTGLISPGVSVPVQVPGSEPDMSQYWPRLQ
Chain of Estrogen-related receptor gamma (Homo sapiens) (P62508 whole entry, looked up, the tested form may be a part): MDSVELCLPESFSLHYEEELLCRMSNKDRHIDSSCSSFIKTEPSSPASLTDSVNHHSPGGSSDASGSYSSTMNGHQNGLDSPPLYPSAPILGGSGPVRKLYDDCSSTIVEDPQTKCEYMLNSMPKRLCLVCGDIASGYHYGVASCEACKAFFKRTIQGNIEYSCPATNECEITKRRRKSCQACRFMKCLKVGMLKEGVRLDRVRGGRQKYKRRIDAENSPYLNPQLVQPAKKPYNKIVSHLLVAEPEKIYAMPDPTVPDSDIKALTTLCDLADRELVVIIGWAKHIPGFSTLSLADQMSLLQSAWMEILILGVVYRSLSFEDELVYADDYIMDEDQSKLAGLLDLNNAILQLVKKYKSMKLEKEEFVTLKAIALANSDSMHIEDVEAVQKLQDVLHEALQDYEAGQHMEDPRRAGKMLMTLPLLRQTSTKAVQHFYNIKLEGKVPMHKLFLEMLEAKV

For `O=C(O)c1cccc(C(F)(F)F)c1`, the call in experiment [1], in experiment [2], in experiment [3], in [4], in experiment [5] and in experiment [6] was inactive. Moreover, the result in [7], in experiment [8], in [9], in [10], in [11] and in [12] was inactive. The outcome in [13], in experiment [14], in [15], in [16] and in experiment [17] was inactive.
Consider `CN(C)c1ccc(O)c2c1C[C@H]1C[C@H]3[C@H](N(C)C)C(=O)C(C(N)=O)=C(O)[C@@]3(O)C(=O)C1=C2O`, for which the outcome in experiment [1], in experiment [18], in [4], in experiment [5], in [6] and in experiment [7] was inactive. For the same molecule, the outcome in experiment [8], in experiment [9], in experiment [10], in experiment [11], in experiment [12] and in experiment [13] was inactive. For the same molecule, the call in experiment [15] and in experiment [16] was inactive.
`C=C(C)[C@@H]1CC[C@@H](C)C[C@@H]1O`: the call in experiment [1], in [18], in experiment [3], in experiment [5], in experiment [6] and in experiment [7] was inactive. In addition, the molecule was called inactive in experiment [8], in [9], in experiment [10], in experiment [11], in [15] and in experiment [16].
Turning to `O=C1NC(=O)c2ccccc21`, the molecule was called inactive in experiment [1], in experiment [3], in experiment [4], in experiment [6], in experiment [7] and in experiment [8]. Moreover, the outcome in [9], in [10], in [11], in experiment [12] and in experiment [15] was inactive. In addition, the AC50 in experiment [18] is 38.5 µM (active).
In the case of `C=C(C)C(=O)Nc1ccc(Cl)c(Cl)c1`, the result in experiment [1], in experiment [4], in experiment [6], in experiment [7], in experiment [8] and in [9] was inactive. The call in experiment [10], in experiment [13], in experiment [14] and in [15] was inactive. Moreover, the AC50 in experiment [18] was 10.2 µM (active); in experiment [12] it was 20.6 µM (active).
Consider `CNC[C@H](O)c1cccc(O)c1`, for which the molecule was classed as inactive in experiment [1], in experiment [4], in [7], in experiment [9], in [10] and in [12]. The result in [13], in experiment [19], in experiment [15] and in experiment [20] was inactive. Besides, in experiment [18], the AC50 was 34.2 µM (active).
Consider `OCC(CO)(CO)COCC(CO)(CO)CO`, for which the molecule was called inactive in [1], in [18], in experiment [3], in experiment [5], in experiment [6] and in [7]. In addition, the outcome in experiment [8], in experiment [9], in [10], in [11], in [13] and in [15] was inactive.
Regarding `CCCCCC(=O)OCCc1ccccc1`, the call in [1], in experiment [18], in experiment [4], in [5], in experiment [6] and in [7] was inactive. Also, the result in experiment [9], in [10], in [11], in [12], in experiment [13] and in experiment [14] was inactive. Besides, the call in [19] and in experiment [15] was inactive.

For orientation: AC50 means the midpoint of the concentration-response curve, whichever way the signal moves.
